Experimental data reported in the supplement of paper PMC10849652.
About 7,900 targets were measured; listed, in parts, are those with a hit and a random draw of the rest. About 0.6% of all pairs of compound and target were hits. Values without a mark were called inactive.

Each target was assayed with CC(C)C[C@@H](C=O)NC(=O)[C@H](CC(C)C)NC(=O)[C@H](CC(C)C)NC(=O)OCc1ccccc1 (assay: log2 fold change, soluble protein after heating vs DMSO (PISA); higher = thermal stabilisation; K562 cells, 10 uM, 30 min; active = over 0.2 and 3.5 SD of the protein, either way, in both replicates (recomputed)).
Summary of the method: (§1)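 Soluble protein was quantified by TMTpro 16plex LC-MS/MS after channel sums were equalised. It was obtained as the supernatant after 21,000xg for 90 min from pooled aliquots of K562 cells (2×10^6 cells/mL, 10 μM compound, 30 min) heated for 3 min across 48°C-58°C and extracted in PBS with 0.5% NP-40 at 4°C. Thermal stability values are relative to control samples and come from duplicates. They are given as log2 fold changes.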

Chain of UniProt O75956 (O75956 whole entry, looked up): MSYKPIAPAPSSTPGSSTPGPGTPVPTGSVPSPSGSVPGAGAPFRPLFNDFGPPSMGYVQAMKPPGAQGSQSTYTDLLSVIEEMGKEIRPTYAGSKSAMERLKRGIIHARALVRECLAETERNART
Chain of UniProt O95628 (O95628 whole entry, looked up): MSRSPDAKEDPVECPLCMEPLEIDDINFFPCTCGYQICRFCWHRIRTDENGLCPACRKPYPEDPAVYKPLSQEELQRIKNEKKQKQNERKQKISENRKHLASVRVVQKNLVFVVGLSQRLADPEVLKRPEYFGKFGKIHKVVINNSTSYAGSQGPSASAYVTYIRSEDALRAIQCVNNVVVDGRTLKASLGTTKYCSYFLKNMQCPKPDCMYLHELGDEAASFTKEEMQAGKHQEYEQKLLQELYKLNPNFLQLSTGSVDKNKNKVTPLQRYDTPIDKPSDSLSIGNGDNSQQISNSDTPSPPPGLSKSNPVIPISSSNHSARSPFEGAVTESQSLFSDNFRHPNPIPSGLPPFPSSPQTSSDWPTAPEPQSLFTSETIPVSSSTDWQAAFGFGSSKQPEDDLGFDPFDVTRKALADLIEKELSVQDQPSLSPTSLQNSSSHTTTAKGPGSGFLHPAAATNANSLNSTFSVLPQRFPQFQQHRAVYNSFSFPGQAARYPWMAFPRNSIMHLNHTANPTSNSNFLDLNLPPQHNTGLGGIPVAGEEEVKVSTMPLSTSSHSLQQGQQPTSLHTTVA
Chain of UniProt Q14061 (Q14061 whole entry, looked up): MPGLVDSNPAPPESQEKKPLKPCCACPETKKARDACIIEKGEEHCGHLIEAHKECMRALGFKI
Chain of UniProt P46527 (P46527 whole entry, looked up): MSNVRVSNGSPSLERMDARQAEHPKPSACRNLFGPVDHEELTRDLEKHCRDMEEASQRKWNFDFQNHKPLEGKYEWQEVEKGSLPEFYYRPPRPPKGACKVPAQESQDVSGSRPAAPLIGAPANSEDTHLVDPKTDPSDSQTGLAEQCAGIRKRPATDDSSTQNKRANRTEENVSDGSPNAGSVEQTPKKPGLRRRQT
Chain of UniProt O75153 (O75153 whole entry, looked up): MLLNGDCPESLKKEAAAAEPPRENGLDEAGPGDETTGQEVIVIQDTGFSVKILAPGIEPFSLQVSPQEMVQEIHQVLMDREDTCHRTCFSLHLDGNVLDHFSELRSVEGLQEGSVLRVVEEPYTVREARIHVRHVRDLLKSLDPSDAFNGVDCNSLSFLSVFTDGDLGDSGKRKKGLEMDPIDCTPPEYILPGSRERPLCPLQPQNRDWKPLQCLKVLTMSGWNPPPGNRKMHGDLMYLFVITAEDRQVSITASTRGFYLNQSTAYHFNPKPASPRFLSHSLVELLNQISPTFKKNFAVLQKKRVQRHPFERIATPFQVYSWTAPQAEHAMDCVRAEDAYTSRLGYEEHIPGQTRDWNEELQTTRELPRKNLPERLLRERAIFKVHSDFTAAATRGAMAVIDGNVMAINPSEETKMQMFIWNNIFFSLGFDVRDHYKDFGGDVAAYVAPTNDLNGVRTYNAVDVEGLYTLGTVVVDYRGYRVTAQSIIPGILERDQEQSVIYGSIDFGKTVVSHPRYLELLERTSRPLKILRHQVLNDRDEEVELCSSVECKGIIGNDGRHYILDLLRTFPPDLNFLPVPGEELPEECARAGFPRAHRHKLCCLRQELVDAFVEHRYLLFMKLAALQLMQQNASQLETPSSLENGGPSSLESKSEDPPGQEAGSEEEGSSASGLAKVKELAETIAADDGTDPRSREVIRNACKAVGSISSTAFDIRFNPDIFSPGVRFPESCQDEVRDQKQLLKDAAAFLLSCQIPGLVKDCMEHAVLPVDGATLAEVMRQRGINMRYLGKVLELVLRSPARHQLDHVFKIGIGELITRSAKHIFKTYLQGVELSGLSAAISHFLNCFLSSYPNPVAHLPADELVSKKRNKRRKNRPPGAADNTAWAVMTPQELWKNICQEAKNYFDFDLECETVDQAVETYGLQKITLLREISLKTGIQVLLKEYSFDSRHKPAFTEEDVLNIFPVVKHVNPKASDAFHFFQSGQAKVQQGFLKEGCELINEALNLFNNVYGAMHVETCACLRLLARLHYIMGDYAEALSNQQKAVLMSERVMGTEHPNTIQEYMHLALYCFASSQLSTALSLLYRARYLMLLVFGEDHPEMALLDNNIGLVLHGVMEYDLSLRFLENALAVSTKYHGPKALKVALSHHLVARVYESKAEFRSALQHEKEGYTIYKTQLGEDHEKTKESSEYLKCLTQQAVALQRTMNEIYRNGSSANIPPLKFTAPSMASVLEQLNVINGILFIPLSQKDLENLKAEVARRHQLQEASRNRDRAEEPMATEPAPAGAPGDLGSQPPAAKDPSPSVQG
Chain of UniProt Q14746 (Q14746 whole entry, looked up): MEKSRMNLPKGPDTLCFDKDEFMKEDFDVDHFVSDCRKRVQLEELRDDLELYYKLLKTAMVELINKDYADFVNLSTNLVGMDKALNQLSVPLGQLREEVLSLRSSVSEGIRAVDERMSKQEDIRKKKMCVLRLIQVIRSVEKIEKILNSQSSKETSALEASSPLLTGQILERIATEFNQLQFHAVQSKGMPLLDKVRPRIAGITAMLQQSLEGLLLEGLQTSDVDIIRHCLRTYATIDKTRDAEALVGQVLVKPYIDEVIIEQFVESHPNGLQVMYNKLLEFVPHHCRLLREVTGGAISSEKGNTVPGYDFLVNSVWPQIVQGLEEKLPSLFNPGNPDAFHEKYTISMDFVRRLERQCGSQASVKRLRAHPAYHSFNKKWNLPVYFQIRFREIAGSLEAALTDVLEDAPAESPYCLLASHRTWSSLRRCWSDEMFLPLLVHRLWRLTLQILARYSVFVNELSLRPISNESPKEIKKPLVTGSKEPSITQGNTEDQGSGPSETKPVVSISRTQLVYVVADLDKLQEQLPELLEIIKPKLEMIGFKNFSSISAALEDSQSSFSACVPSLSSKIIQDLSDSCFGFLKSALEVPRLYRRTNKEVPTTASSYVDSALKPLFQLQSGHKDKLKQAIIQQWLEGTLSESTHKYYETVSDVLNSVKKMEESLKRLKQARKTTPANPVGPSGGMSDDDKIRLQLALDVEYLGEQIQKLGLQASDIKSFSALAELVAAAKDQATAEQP
Chain of UniProt Q14677 (Q14677 whole entry, looked up): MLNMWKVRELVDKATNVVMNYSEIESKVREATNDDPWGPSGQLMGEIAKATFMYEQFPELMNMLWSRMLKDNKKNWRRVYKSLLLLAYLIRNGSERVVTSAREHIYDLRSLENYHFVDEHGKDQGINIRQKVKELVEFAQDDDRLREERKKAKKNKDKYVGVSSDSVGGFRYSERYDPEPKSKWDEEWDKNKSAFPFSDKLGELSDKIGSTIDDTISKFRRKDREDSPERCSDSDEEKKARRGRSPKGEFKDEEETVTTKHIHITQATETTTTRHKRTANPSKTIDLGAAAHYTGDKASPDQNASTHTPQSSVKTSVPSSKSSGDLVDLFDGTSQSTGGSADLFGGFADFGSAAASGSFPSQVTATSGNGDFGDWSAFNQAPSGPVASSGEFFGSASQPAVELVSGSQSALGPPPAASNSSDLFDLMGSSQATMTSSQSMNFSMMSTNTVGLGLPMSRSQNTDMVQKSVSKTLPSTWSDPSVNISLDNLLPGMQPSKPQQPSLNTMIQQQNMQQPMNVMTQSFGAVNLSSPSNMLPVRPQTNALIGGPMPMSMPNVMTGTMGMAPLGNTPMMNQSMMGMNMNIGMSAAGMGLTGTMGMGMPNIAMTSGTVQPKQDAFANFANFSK
Chain of UniProt Q16740 (Q16740 whole entry, looked up): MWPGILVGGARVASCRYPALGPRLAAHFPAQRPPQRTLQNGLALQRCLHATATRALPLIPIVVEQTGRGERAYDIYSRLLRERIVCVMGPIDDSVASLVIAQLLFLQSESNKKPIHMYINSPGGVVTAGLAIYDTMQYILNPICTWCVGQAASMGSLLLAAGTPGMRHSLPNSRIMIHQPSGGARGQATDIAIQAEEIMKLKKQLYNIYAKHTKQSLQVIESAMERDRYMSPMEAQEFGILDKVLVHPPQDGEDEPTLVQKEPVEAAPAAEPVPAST
Chain of UniProt Q13111 (Q13111 whole entry, looked up): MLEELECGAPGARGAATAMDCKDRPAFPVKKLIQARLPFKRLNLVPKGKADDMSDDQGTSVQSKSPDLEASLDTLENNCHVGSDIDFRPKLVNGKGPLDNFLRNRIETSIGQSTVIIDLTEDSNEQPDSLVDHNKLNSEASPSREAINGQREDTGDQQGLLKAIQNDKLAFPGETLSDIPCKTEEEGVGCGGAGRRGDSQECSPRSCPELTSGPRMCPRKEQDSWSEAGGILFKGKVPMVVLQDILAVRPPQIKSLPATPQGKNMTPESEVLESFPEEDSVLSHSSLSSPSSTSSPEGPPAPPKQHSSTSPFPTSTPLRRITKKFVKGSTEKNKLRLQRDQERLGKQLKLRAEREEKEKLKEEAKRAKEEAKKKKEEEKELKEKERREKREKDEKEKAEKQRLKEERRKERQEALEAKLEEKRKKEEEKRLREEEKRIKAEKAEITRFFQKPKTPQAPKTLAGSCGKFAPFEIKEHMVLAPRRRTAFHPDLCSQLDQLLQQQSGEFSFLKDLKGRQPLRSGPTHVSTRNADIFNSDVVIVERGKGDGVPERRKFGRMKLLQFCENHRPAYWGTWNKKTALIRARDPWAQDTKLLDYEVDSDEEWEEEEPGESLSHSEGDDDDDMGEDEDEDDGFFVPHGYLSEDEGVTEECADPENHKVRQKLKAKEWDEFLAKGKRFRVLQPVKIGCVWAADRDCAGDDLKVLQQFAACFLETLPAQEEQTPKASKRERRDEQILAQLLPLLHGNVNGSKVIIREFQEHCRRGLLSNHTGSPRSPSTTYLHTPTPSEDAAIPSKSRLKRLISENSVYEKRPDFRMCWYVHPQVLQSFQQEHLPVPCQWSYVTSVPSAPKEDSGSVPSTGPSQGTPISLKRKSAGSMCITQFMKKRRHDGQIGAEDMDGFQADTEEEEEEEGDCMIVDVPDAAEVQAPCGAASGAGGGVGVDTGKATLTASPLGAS
Chain of UniProt A8MTT3 (A8MTT3 whole entry, looked up): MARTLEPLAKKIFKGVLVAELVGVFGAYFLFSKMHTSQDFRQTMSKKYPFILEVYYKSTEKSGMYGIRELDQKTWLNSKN

| Target | log2 fold change |
| --- | --- |
| CLUH, A0A494C0R8 | 0.199 |
| CHAF1A (UniProt Q13111) | 0.08 |
| CLINT1 isoform 3 (UniProt Q14677) | 0.04 |
| CCNC (UniProt P24863) | 0.071 |
| CLPP (UniProt Q16740) | -0.008 |
| CDK19 (UniProt Q9BWU1) | 0.074 |
| CDK5 (UniProt Q00535) | 0.043 |
| CLTB (UniProt P09497) | -0.067 |
| COG2 (UniProt Q14746) | 0.18 |
| C15orf41 (UniProt Q9Y2V0) | 0.11 |
| CNOT4 isoform 9 (UniProt O95628) | 0.015 |
| C19orf54 (UniProt Q5BKX5) | 0.08 |
| CLASP2 (UniProt O75122) | 0.161 |
| CCND3 (UniProt P30281) | 0.341 |
| CDCA2 (UniProt Q69YH5) | 0.188 |
| CDK2AP2 (UniProt O75956) | -0.438 (active) |
| CDKN1B (UniProt P46527) | 0.536 (active) |
| CORO2A (UniProt Q92828) | 0.21 |
| CLUH (UniProt O75153) | -0.009 |
| CENPE (UniProt Q02224) | 0.11 |
| CCNDBP1 (UniProt O95273) | -0.027 |
| CLSPN (UniProt Q9HAW4) | 0.124 |
| CLPTM1L (UniProt Q96KA5) | 0.006 |
| CLN8 (UniProt Q9UBY8) | 0.139 |
| CDC25B isoform 4 (UniProt P30305) | -0.02 |
| CDK4 (UniProt P11802) | 0.105 |
| CLCN3 (UniProt P51790) | -0.039 |
| CEBPZOS (UniProt A8MTT3) | -0.059 |
| COX17 (UniProt Q14061) | -0.196 |

The targets below were run with CC(C)N(C[C@H]1O[C@@H](n2cnc3c(N)ncnc32)[C@H](O)[C@@H]1O)[C@H]1C[C@@H](CCc2nc3cc(C(C)(C)C)ccc3[nH]2)C1 [pinometostat] in the same assay as above.
Summary of the method: as §1

| Target | log2 fold change |
| --- | --- |
| CLUH, A0A494C0R8 | -0.044 |
| CHAF1A (UniProt Q13111) | -0.028 |
| CLINT1 isoform 3 (UniProt Q14677) | 0.047 |
| CCNC (UniProt P24863) | -0.058 |
| CLPP (UniProt Q16740) | -0.094 |
| COX7B (UniProt P24311) | -0.139 |
| CLN5 (UniProt O75503) | -0.062 |
| CAV2 (UniProt P51636) | 0.178 |
| CDK5 (UniProt Q00535) | 0.024 |
| CLTB (UniProt P09497) | -0.07 |
| COG2 (UniProt Q14746) | -0.043 |
| C15orf41 (UniProt Q9Y2V0) | 0.027 |
| CNOT4 isoform 9 (UniProt O95628) | -0.028 |
| C19orf54 (UniProt Q5BKX5) | -0.016 |
| CLASP2 (UniProt O75122) | 0.057 |
| CDCA2 (UniProt Q69YH5) | -0.008 |
| CDK2AP2 (UniProt O75956) | -0.135 |
| CDKN1B (UniProt P46527) | -0.023 |
| CLUH (UniProt O75153) | 0.045 |
| CDK17 isoform 2 (UniProt Q00537) | 0.037 |
| CENPE (UniProt Q02224) | -0.002 |
| CLSPN (UniProt Q9HAW4) | -0.018 |
| CLPTM1L (UniProt Q96KA5) | 0.023 |
| CMTM3 (UniProt Q96MX0) | 0 |
| CDC25B isoform 4 (UniProt P30305) | 0.007 |
| CDK4 (UniProt P11802) | 0.081 |
| CLCN3 (UniProt P51790) | -0.031 |
| CEBPZOS (UniProt A8MTT3) | -0.026 |
| COX17 (UniProt Q14061) | -0.014 |
